Measured values published in PubChem BioAssay (NCI).
This is part of a sample that, as a whole, favours compounds with a hit. Of some 79,000 tested, about 15% had one in any assay. Activity calls are given as the source filed them. Rule as the data show it: active = growth inhibition above about 70%; inactive = the rest.

How the values were obtained:
[1] = NCI Yeast Anticancer Drug Screen. Data for the rad50 strain (AID 155);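 also: 0% = growth of vehicle-only cultures of the same strain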; settings: S. cerevisiae rad50 strain growth inhibition, stronger effect = higher value
How it was run: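 Genetically altered yeast (DNA repair pathway); compound treatment; growth inhibition vs vehicle ctrl.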

[2] = NCI Yeast Anticancer Drug Screen. Data for the mec2-1 strain (AID 157); settings: S. cerevisiae mec2-1 strain, stronger effect = higher value
How it was run: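 Vehicle-treated cultures served as reference for growth inhibition of compound-exposed mec2-1 yeast.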

[3] = NCI Yeast Anticancer Drug Screen. Data for the sgs1 mgt1 strain (AID 161);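 also: 0% = growth of cultures given vehicle only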; settings: S. cerevisiae sgs1 mgt1 strain, stronger effect = higher value
How it was run: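 Mutant yeast exposed to compound; growth scored against vehicle-only wells.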

[4] = NCI Yeast Anticancer Drug Screen. Data for the cln2 rad14 strain (AID 165);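 also: 0% = growth equal to vehicle treated cultures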; settings: S. cerevisiae cln2 rad14 strain, stronger effect = higher value
How it was run: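 Each compound was tested on cln2 rad14 yeast. Inhibition of growth was calculated against vehicle-exposed controls.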

[5] = NCI Yeast Anticancer Drug Screen. Data for the bub3 strain (AID 167); settings: S. cerevisiae bub3 mutant strain, stronger effect = higher value
How it was run: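 Yeast carrying a defined mutation is treated with each compound, and growth is compared with that of vehicle-exposed cells to give inhibition.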

[6] = NCI Yeast Anticancer Drug Screen. Data for the mlh1 rad18 strain (AID 175); settings: S. cerevisiae mlh1 rad18 strain growth inhibition, stronger effect = higher value
How it was run: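 Vehicle-treated cultures served as the reference for growth inhibition in a yeast strain carrying DNA damage repair alterations exposed to each compound.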

[7] = at 5.0 µM (retest, dose inferred, filed as 0.5)
[8] = at 50.0 µM (retest, dose inferred, filed as 5.0)

Measured: growth inhibition

CN(C)CCCC1(c2ccccc2)SC(C)(C)c2ccc(Cl)cc21 (centres undefined)
inactive: [1]; [7] -36% | [1]; [8] 28% | [1]; at 50.0 µM 15.3% | [2]; [7] -4% | [2]; [8] 7% | [2]; at 50.0 µM 28.9% | [3]; [7] 0% | [3]; [8] 39% | [3]; at 50.0 µM 44.2% | [4]; [7] 0% | [4]; [8] 0% | [4]; at 50.0 µM -9.75% | [5]; [7] -2% | [5]; [8] 11% | [5]; at 50.0 µM 19.3% | [6]; [7] 11% | [6]; [8] 56% | [6]; at 50.0 µM 66%

Nc1nc(-c2ccccn2)cc2c(Cl)cccc12
active: [1]; [8] 90% | [2]; [8] 96% | [3]; [8] 92% | [4]; [8] 75% | [5]; [8] 91% | [6]; [8] 96%
inactive: [1]; [7] 12% | [1]; at 50.0 µM -2.3% | [2]; [7] 23% | [2]; at 50.0 µM -22.1% | [3]; [7] 21% | [3]; at 50.0 µM 11.7% | [4]; [7] 13% | [4]; at 50.0 µM 3.7% | [5]; [7] -8% | [5]; at 50.0 µM 17.6% | [6]; [7] 34% | [6]; at 50.0 µM 8.75%

CCCCCCCCCCN1Cc2ccccc2C1
inactive: [2]; [7] 68% | [4]; [7] 68% | [6]; [7] 68%
active: [1]; [7] 77% | [1]; [8] 99% | [1]; at 50.0 µM 99% | [2]; [8] 99% | [2]; at 50.0 µM 97.9% | [3]; [7] 87% | [3]; [8] 99% | [3]; at 50.0 µM 99% | [4]; [8] 99% | [4]; at 50.0 µM 97.5% | [5]; [7] 85% | [5]; [8] 99% | [5]; at 50.0 µM 98% | [6]; [8] 99% | [6]; at 50.0 µM 99.3%

c1ccc(C2=NC(=c3ccc(=C4N=C(c5ccccc5)C(c5ccccc5)=N4)cc3)N=C2c2ccccc2)cc1
inactive: [1]; [7] 3% | [1]; [8] 44% | [2]; [7] 3% | [2]; [8] 17% | [2]; at 50.0 µM 65.6% | [3]; [7] -2% | [3]; [8] 48% | [3]; at 50.0 µM 59.9% | [4]; [7] 7% | [4]; [8] 5% | [4]; at 50.0 µM 29.6% | [5]; [7] 3% | [5]; [8] 8% | [5]; at 50.0 µM 51.3% | [6]; [7] 1% | [6]; [8] 19%
active: [1]; at 50.0 µM 86.6% | [6]; at 50.0 µM 93.7%

c1ccc([Si](C[CH2][Sn]([c]2ccccc2)([c]2ccccc2)[c]2ccccc2)(c2ccccc2)c2ccc([Si](C[CH2][Sn]([c]3ccccc3)([c]3ccccc3)[c]3ccccc3)(c3ccccc3)c3ccccc3)cc2)cc1
active: [1]; [7] 99% | [1]; [8] 98% | [1]; at 50.0 µM 77.3% | [2]; [7] 99% | [2]; [8] 99% | [2]; at 50.0 µM 89.5% | [3]; [7] 100% | [3]; [8] 98% | [3]; at 50.0 µM 71.9% | [4]; [7] 99% | [4]; [8] 98% | [4]; at 50.0 µM 83.8% | [5]; [7] 99% | [5]; [8] 98% | [5]; at 50.0 µM 97.6% | [6]; [7] 99% | [6]; [8] 98% | [6]; at 50.0 µM 73.1%

O=S1(=O)C=C(c2ccccc2)S(=O)(=O)C=C1c1ccccc1
active: [1]; [8] 85% | [1]; at 50.0 µM 89% | [2]; [8] 76% | [2]; at 50.0 µM 89.7% | [3]; at 50.0 µM 95.2% | [4]; [8] 94% | [5]; [8] 81% | [5]; at 50.0 µM 91.8% | [6]; [8] 85% | [6]; at 50.0 µM 91.2%
inactive: [1]; [7] -1% | [2]; [7] 3% | [3]; [7] 0% | [3]; [8] 63% | [4]; [7] 0% | [4]; at 50.0 µM 57.9% | [5]; [7] -5% | [6]; [7] 0%

Cc1[nH]c2c(C)cccc2c1C1Cc2ccccc2N1 (centres undefined)
inactive: [1]; [7] 3% | [2]; [7] -1% | [3]; [7] -12% | [4]; [7] -5% | [5]; [7] 6% | [6]; [7] 4%
active: [1]; [8] 99% | [1]; at 50.0 µM 98.4% | [2]; [8] 99% | [2]; at 50.0 µM 98.8% | [3]; [8] 98% | [3]; at 50.0 µM 98.8% | [4]; [8] 98% | [4]; at 50.0 µM 98.5% | [5]; [8] 98% | [5]; at 50.0 µM 98.7% | [6]; [8] 98% | [6]; at 50.0 µM 98.2%

COc1ccc(OC)c(/C=C/c2ccnc3ccccc23)c1
active: [1]; [8] 98% | [1]; at 50.0 µM 96.3% | [2]; [8] 97% | [2]; at 50.0 µM 95.3% | [3]; [8] 98% | [3]; at 50.0 µM 97.2% | [4]; [8] 97% | [4]; at 50.0 µM 94.3% | [5]; [8] 97% | [5]; at 50.0 µM 95% | [6]; [8] 97% | [6]; at 50.0 µM 95.6%
inactive: [1]; [7] -3% | [2]; [7] -1% | [3]; [7] -2% | [4]; [7] -4% | [5]; [7] -1% | [6]; [7] -2%
